The panel holds about 83,000 compounds, 20% with a hit somewhere; the sample as a whole holds those more often.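 Assay: single dose, 48 h. Readout: percent growth (0 = no net growth; negative = cell death). Active: <10.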 Unmarked numbers belong to inactive results. Activity calls are given as the source filed them.

The results in this text go back to PubChem BioAssay (NCI).

Among the test systems are K-562 leukemia; MALME-3M melanoma; MDA-MB-231 breast; RXF 393 renal; SF-268 CNS; SF-295 CNS; SF-539 CNS; UACC-257 melanoma; M14 melanoma; HCT-15 colon; HT29 colon; SNB-75 CNS; SNB-19 CNS; U251 CNS; PC-3 prostate; UACC-62 melanoma; SK-MEL-28 melanoma; SK-MEL-2 melanoma; LOX IMVI melanoma; SK-MEL-5 melanoma.
Holding throughout (assay): NCI-60 one-dose screen, 48 h (100 = growth as untreated, 0 = no growth, -100 = all killed)
Holding throughout (conditions): 10 µM unless noted

Turning to `O=C(OC[C@H]1O[C@H](OC(=O)c2cc(O)c(O)c(OC(=O)c3cc(O)c(O)c(O)c3)c2)[C@H](OC(=O)c2cc(O)c(O)c(OC(=O)c3cc(O)c(O)c(O)c3)c2)[C@@H](OC(=O)c2cc(O)c(O)c(OC(=O)c3cc(O)c(O)c(O)c3)c2)[C@@H]1OC(=O)c1cc(O)c(O)c(OC(=O)c2cc(O)c(O)c(O)c2)c1)c1cc(O)c(O)c(OC(=O)c2cc(O)c(O)c(O)c2)c1`, the growth was 31.5% in the test on K-562 leukemia; 49% with MALME-3M melanoma; 23.5% with MDA-MB-231 breast; -12.7% (active) with RXF 393 renal; 27.2% in the test on SF-268 CNS; 9.95% (active) in the test on SF-295 CNS. In addition, the growth with SF-539 CNS is 29.3%; with UACC-257 melanoma, 60.2%; with M14 melanoma, 17.6%; in the test on HCT-15 colon it was 28.6%; with HT29 colon, 33.5%; with SNB-75 CNS, 53.6%. Further, the growth was 36.6% in the test with SNB-19 CNS; 22.3% with U251 CNS; 38% with PC-3 prostate; 10.6% in the test with UACC-62 melanoma; 78.6% with SK-MEL-28 melanoma; 80.4% with SK-MEL-2 melanoma.
In the case of `CCN1C2=C(SC(=S)C1=C1SC(C(=O)OC)=C(C(=O)OC)S1)SC(=Nc1ccc(OC)cc1)C2=O`, the growth with K-562 leukemia was 7.47% (active); with MALME-3M melanoma, -28% (active); in the test on MDA-MB-231 breast, 4.53% (active); with RXF 393 renal it was -87.7% (active); in the test on SF-268 CNS, 1.48% (active); in the test on SF-295 CNS, 2.33% (active). Besides, the growth in the test on SF-539 CNS is -24.1% (active); with UACC-257 melanoma it was -55.1% (active); in the test on M14 melanoma, -54.7% (active); with HCT-15 colon, -20.7% (active); with HT29 colon, -6.07% (active); in the test on SNB-75 CNS it was -16.1% (active). Also, the growth in the test on SNB-19 CNS was 4.72% (active); in the test with U251 CNS, -32.5% (active); in the test with PC-3 prostate, 2.92% (active); in the test with UACC-62 melanoma, -76.8% (active); with LOX IMVI melanoma, -72.1% (active); in the test with SK-MEL-28 melanoma, -55% (active). Also, the growth with SK-MEL-2 melanoma is -5.85% (active).
Consider `CCCc1nn(C)c2c(=O)[nH]c(-c3cc(S(=O)(=O)N4CCN(C)CC4)ccc3OCC)nc12`, for which the growth in the test with K-562 leukemia is 97.9%; in the test with MALME-3M melanoma, 102%; with MDA-MB-231 breast it was 90.5%; with RXF 393 renal, 120%; in the test on SF-268 CNS, 119%; in the test on SF-295 CNS, 93%. Also, the growth was 111% with SF-539 CNS; 97.9% with UACC-257 melanoma; 102% with M14 melanoma; 103% in the test on HCT-15 colon; 99.1% in the test on HT29 colon; 104% in the test on SNB-75 CNS. Also, the growth with SNB-19 CNS is 103%; with U251 CNS, 94.5%; in the test with PC-3 prostate it was 91.1%; with UACC-62 melanoma, 99.9%; in the test on LOX IMVI melanoma it was 93.9%; in the test with SK-MEL-28 melanoma, 116%. In addition, the growth in the test on SK-MEL-2 melanoma was 96.6%.
For the compound `Clc1ccc(CCC(Cn2ccnc2)Sc2c(Cl)cccc2Cl)cc1` (stereo unspecified), the growth in the test on K-562 leukemia is 30.5%; in the test on MALME-3M melanoma, 60.3%; in the test with MDA-MB-231 breast, 55.5%; in the test on RXF 393 renal it was 67.4%; in the test on SF-268 CNS, 87.1%; with SF-295 CNS, 43.4%. The growth in the test with SF-539 CNS was 91.5%; in the test with UACC-257 melanoma it was 83.4%; with M14 melanoma it was 54.9%; with HCT-15 colon, 34%; in the test with HT29 colon, 26.7%; in the test on SNB-75 CNS, 92.5%. The growth in the test with SNB-19 CNS is 80.2%; in the test on U251 CNS it was 57.2%; in the test with PC-3 prostate, 26.5%; in the test on UACC-62 melanoma it was 55%; with LOX IMVI melanoma it was 40.5%; in the test with SK-MEL-28 melanoma, 102%. Besides, the growth with SK-MEL-2 melanoma is 72.8%.
On to `CCn1c2c(c3ccccc31)SC1c3cccn3CCN1C2=S` (stereo unspecified), for which the growth was 105% in the test on K-562 leukemia; 112% in the test on MALME-3M melanoma; 96.7% in the test with MDA-MB-231 breast; 151% in the test on RXF 393 renal; 96.4% in the test on SF-268 CNS; 106% in the test on SF-295 CNS. Also, the growth in the test on SF-539 CNS is 97.9%; with UACC-257 melanoma, 98%; with M14 melanoma, 94.4%; in the test with HCT-15 colon, 82.3%; in the test with HT29 colon, 90.2%; in the test on SNB-75 CNS it was 79.6%. The growth in the test with SNB-19 CNS was 95.8%; in the test on U251 CNS it was 93.8%; with PC-3 prostate, 89.1%; with UACC-62 melanoma, 81%; with LOX IMVI melanoma, 96.8%; in the test on SK-MEL-28 melanoma it was 110%. The growth in the test with SK-MEL-2 melanoma is 89.9%.
Consider `O=C(NCCc1ccccc1)C1CCC(=O)N1Cc1ccc(Br)cc1` (stereo unspecified), for which the growth is 107% in the test with K-562 leukemia; 96.7% in the test on MALME-3M melanoma; 114% in the test on MDA-MB-231 breast; 106% in the test on RXF 393 renal; 106% with SF-268 CNS; 106% with SF-295 CNS. Also, the growth was 96% in the test on SF-539 CNS; 79.9% in the test with UACC-257 melanoma; 104% with M14 melanoma; 108% in the test with HCT-15 colon; 85.6% in the test on HT29 colon; 100% in the test on SNB-75 CNS. The growth with SNB-19 CNS is 96.7%; with U251 CNS, 96.7%; in the test on SK-MEL-5 melanoma, 101%; with UACC-62 melanoma it was 95.4%; in the test on LOX IMVI melanoma, 97.8%; in the test on SK-MEL-28 melanoma, 99.7%. For the same compound, in the test on SK-MEL-2 melanoma, the growth was 96.1%.
For the compound `CN(CCOc1ccc(CC2SC(=O)NC2=O)cc1)c1ccccn1` (stereo unspecified), the growth in the test on K-562 leukemia was 118%; with MALME-3M melanoma, 88.3%; with MDA-MB-231 breast it was 86.5%; in the test with RXF 393 renal, 110%; in the test on SF-268 CNS, 105%; with SF-295 CNS it was 98.9%. The growth with SF-539 CNS was 104%; in the test with UACC-257 melanoma, 98.4%; in the test with M14 melanoma, 99.7%; with HCT-15 colon it was 96.2%; with HT29 colon, 117%; with SNB-75 CNS it was 96.3%. The growth in the test with SNB-19 CNS is 105%; in the test with U251 CNS, 90.7%; with PC-3 prostate, 105%; in the test with UACC-62 melanoma, 93.1%; in the test with LOX IMVI melanoma it was 92.8%; in the test with SK-MEL-28 melanoma, 111%. The growth in the test with SK-MEL-2 melanoma is 117%.
As for `CC(C)c1nc(N(C)S(C)(=O)=O)nc(-c2ccc(F)cc2)c1/C=C/[C@@H](O)C[C@@H](O)CC(=O)O`, the growth in the test with K-562 leukemia was 130%; in the test with MALME-3M melanoma it was 104%; in the test on MDA-MB-231 breast it was 63.7%; with RXF 393 renal it was 105%; in the test with SF-268 CNS it was 77.5%; with SF-295 CNS it was 100%. For the same compound, the growth with SF-539 CNS is 97.6%; in the test with UACC-257 melanoma it was 103%; in the test on M14 melanoma it was 104%; with HCT-15 colon it was 95.2%; with HT29 colon it was 104%; in the test with SNB-75 CNS, 107%. Further, the growth in the test on SNB-19 CNS is 115%; in the test with U251 CNS, 61.7%; in the test with PC-3 prostate, 69.3%; in the test on UACC-62 melanoma, 102%; with LOX IMVI melanoma it was 81.3%; in the test on SK-MEL-28 melanoma, 107%. Besides, in the test on SK-MEL-2 melanoma, the growth was 97.8%.
